How the values were obtained:
[1] = tested on: Human papillomavirus type 1a protein E7 (residues 44-93); assay: small molecules binding HPV E7 44-93 – biochemical, small-molecule microarray, residues 44-93, 635 nm fluorescence, primary screen (AID 1108); conditions: fluorescence 635 nm, higher = more signal;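 further: E7 fragment applied at 1 µg/mL in TBST for 1 h at 4 C; score combines spot fluorescence with its signal to noise ratio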
[2] = hepatitis C replication reporter changes, two-sided – Huh7 cells, luciferase reporter, HCV replication inhibitor project, primary screen (AID 1109); conditions: Huh7 HCV replicon luciferase reporter, 48 h; higher = more signal;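 further: huh7 hepatoma cells harbouring a luciferase neomycin HCV replicon reporter; luciferase luminescence as measure of HCV replicon replication; test concentration not given here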
[3] = target: Left-right determination factor 2 (Homo sapiens) (UniProt O00292); assay: small molecules binding LEFTY2 protein – biochemical, small-molecule microarray, 635 nm fluorescence scan, primary screen (AID 1110); conditions: higher = more signal
[4] = target: Calmodulin-1 (Homo sapiens) (UniProt P0DP23); assay: small molecules binding calmodulin-1 with EGTA – biochemical, small-molecule microarray, Cy5-labelled CALM1, profiling panel (AID 1111); conditions: Cy5-CALM1 binding fluorescence, higher = more signal;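 further: labelled calmodulin applied in Tris saline Tween buffer holding calcium plus EGTA and DTT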
[5] = target: Calmodulin-1 (Homo sapiens) (UniProt P0DP23); assay: small molecules binding Ca-loaded calmodulin-1 – biochemical, small-molecule microarray, Cy5-labelled CALM1, plus calcium, artefact control for SMM control-protein annotation, profiling panel (AID 1112); conditions: Cy5-CALM1 binding fluorescence, higher = more signal;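 further: score merges spot fluorescence with signal to noise from triplicate slides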
[6] = probe aWnt5a binding to arrayed compounds – biochemical, biotinylated probe, 635/667 nm fluorescence, primary screen (AID 1113); conditions: small-molecule microarray, higher = more signal;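 further: score merges 667 nm fluorescence intensity with signal-to-noise per printed feature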
[7] = probe aShh binding to arrayed compounds – biochemical, biotinylated probe, 635/667 nm fluorescence, primary screen (AID 1114); conditions: small-molecule microarray, higher = more signal;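 further: probe is biotin-labelled aShh protein from a stem cell growth factor screen; measures binding of labelled protein to compounds printed on the slide; score merges feature fluorescence at 667 nm with signal-to-noise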
[8] = probe aNog binding to arrayed compounds – biochemical, biotinylated probe, 635/667 nm fluorescence, primary screen (AID 1115); conditions: small-molecule microarray, higher = more signal;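 further: probe is biotinylated aNog protein used at 0.15 µg/mL for 1 h at 4 C; z-score combines 667 nm fluorescence of each spot with its signal to noise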
[9] = target: Torsin-1A-interacting protein 1 (Homo sapiens) (UniProt Q5JTV8); assay: compound microarray binding of lysate hLAP1 – cell lysate, small-molecule microarray, COS7 lysate, 635/667 nm fluorescence, primary screen (AID 1116); conditions: 635 nm fluorescence, higher = more signal
[10] = target: Alpha-bungarotoxin (Bungarus multicinctus) (UniProt P60615); assay: compounds binding labelled alpha-BTX control protein – biochemical, small-molecule microarray, Alexa647 label, 635/667 nm fluorescence, artefact control for SMM control protein annotation, profiling panel (AID 1117); conditions: alpha-BTX-A647 binding fluorescence, higher = more signal
Alpha-bungarotoxin (Bungarus multicinctus), sequence (P60615 whole entry, looked up): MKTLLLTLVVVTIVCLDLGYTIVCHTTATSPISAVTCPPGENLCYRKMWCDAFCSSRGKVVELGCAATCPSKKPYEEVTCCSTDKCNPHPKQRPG

Torsin-1A-interacting protein 1 (Homo sapiens), sequence (Q5JTV8 whole entry, looked up): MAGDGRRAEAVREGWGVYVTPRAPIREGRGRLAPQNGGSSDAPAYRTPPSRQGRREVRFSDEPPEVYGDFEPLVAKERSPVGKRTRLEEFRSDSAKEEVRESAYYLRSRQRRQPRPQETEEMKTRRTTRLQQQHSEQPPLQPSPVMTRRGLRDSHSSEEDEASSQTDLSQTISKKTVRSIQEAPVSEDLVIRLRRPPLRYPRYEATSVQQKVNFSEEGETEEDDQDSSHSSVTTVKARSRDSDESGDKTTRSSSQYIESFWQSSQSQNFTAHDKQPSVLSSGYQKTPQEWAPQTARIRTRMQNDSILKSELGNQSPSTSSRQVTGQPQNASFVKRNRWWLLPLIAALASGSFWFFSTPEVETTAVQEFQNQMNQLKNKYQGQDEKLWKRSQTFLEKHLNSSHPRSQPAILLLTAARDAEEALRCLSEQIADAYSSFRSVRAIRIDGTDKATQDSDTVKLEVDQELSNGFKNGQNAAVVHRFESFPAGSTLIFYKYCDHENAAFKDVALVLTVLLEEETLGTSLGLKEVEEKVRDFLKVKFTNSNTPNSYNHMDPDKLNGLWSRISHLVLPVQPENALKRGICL
Left-right determination factor 2 (Homo sapiens), sequence (O00292 whole entry, looked up): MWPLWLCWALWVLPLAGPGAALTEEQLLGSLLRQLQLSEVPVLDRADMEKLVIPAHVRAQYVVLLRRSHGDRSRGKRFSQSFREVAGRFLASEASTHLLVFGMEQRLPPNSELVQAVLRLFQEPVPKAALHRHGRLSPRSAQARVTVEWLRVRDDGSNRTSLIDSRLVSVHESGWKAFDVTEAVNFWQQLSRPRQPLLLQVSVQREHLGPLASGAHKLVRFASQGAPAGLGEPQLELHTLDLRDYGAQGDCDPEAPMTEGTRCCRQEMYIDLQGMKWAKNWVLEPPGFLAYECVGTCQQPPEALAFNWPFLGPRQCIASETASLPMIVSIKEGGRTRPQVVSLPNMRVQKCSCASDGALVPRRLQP

Row | SMILES | composite z-score [1] | z-score [2] | composite z-score [3] | composite z-score [4] | composite z-score [5] | composite z-score [6] | composite z-score [7] | composite z-score [8] | composite z-score [9] | composite z-score [10]
1 | C=CCC(OC(C)=O)[C@@H]1[C@@H](N(Cc2ccc(-c3ccccc3)cc2)C(=O)c2ccc(C)cc2)c2cc(OCCCO)ccc2N1C(=O)Cc1ccc(OC)cc1 (stereo not given in full) | 0.422 | -0.75 | 0.0181 | -0.0181 | -0.164 | 0.0115 | -0.273 | -0.0579 | 0.0982 | 1.73
2 | O=C1C[C@@](C(=O)O)(c2ccc([N+](=O)[O-])cc2)[C@@H](c2ccc(CO)cc2I)N1C1CCCCC1 | -0.549 | -1.32 | -0.27 | 1.6 | 0.734 | 0.0194 | -0.299 | -0.103 | -0.126 | 1.28
3 | C=CC[C@]1(C(=O)NCCN2CCOCC2)N=C(c2ccc(OCCCO)cc2)O[C@H]1c1ccccc1N=[N+]=[N-] | 1.01 | -0.44 | 0.26 | 1.34 | -0.0083 | 0.048 | -0.155 | 1.39 | 1.36 | 1.3
4 | CC(C)N1C(=O)c2ccccc2[C@](C)(C(=O)NC2CC2)[C@@H]1c1ccc(CO)cc1 | 0.591 | -0.479 | 0.0197 | 0.391 | -0.34 | -0.096 | -0.138 | 0.214 | 0.507 | 0.931
5 | COc1ccccc1CN1C(=O)c2ccccc2[C@](Cc2ccccc2I)(C(=O)NC2CC2)[C@@H]1c1ccc(CO)cc1 | 1.43 | -1.93 | 0.471 | 0.654 | -0.265 | 0.0704 | 0.242 | -0.354 | 1.69 | 1.38
6 | CCCC[C@@H]1C[C@H]1[C@@H](NC(=O)c1ccccc1)c1ccc(-c2ccccc2)cc1 | 1.34 | -2.9 | 0.0692 | 0.232 | 0.596 | 0.0375 | 0.1 | -0.421 | 0.0036 | 0.805
7 | CCCNC(=O)[C@@]1(C)c2ccccc2C(=O)N(Cc2cc(F)cc(C(F)(F)F)c2)[C@H]1c1ccc(CO)cc1 | 0.843 | -0.372 | -0.742 | 0.685 | 0.499 | -0.0405 | 0.0469 | 1.03 | 0.296 | -0.0457
8 | COc1ccc(C#Cc2ccc3c(c2)[C@]2(C(=O)N3)[C@H](C(=O)N3CCc4cc(OC)c(OC)cc4C3)[C@H]3C(=O)O[C@H](c4ccccc4)[C@H](c4ccccc4)N3[C@@H]2c2ccc(OCCO)cc2)cc1 | 1.39 | -0.864 | 0.483 | 0.861 | -0.0312 | 0.027 | 0.0469 | -0.551 | 0.692 | 0.992
9 | [N-]=[N+]=NCc1ccccc1[C@H]1OC(c2ccc(OCCCO)cc2)=N[C@@]1(Cc1ccccc1)C(=O)NCC(O)CO (stereo not given in full) | 1.13 | -1.38 | -0.524 | 1.52 | 0.564 | 0.507 | 0.128 | 1.9 | 1.51 | 0.131

Source: PubChem BioAssay
